Results on twelve compounds are retold here after PubChem BioAssay.

Active and inactive are the calls of the source.

Experiment [1] can be described thus: resazurin metabolic signal in HepG2 cells – cell-based, resazurin fluorescence, 24 h, PK04 Diversity Set, profiling panel (AID 1172). Also: test concentration not given here. To be noted: HepG2 viability, higher = more signal. Background: Resazurin is reduced to fluorescent resorufin, in cell work by metabolically active cells.
Experiment [2] is described as follows: budding yeast growth changes without added modifier – OD600, strain BY4716, 24 h, basal condition, primary screen (AID 1173). The conditions noted are these: S. cerevisiae BY4716 growth, OD600, 24 h; higher = more signal, called active from +8 up or from −8 down.
Experiment [3] is described as follows: viability profiling in MM1S myeloma cells – cell-based, resazurin fluorescence, basal, 24 h, PK04 Diversity Set, profiling panel (AID 1174).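 Also: MM1S multiple myeloma cell line; test concentration not given here.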 To be noted: higher = more signal, called active from +8 up or from −8 down.
The target in experiment [4] is Dihydroorotate dehydrogenase (quinone), mitochondrial (Plasmodium falciparum (isolate 3D7)) (UniProt Q08210). The experiment in a line: inhibition of P. falciparum DHODH – biochemical, C-terminal His tag, absorbance 600 nm, primary screen (AID 1175).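 Also: recombinant parasite enzyme with a five histidine tag at its C terminus; test concentration not given here.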 The conditions noted are these: PfDHODH enzyme, DCIP absorbance 600 nm; higher = more signal, called active from +8 up or from −8 down.

Experiment [5] in a line: growth modulation of vineyard yeast isolate – strain RM11-1a, OD600, basal, 24 h, primary screen (AID 1177).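 Also: cultures grown under basal conditions with no added stressor; test concentration not given here.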 To be noted: S. cerevisiae RM11-1a growth, OD600, 24 h; higher = more signal, called active from +8 up or from −8 down.
A short description of experiment [6]: growth of efflux-deficient E. coli DRC39 – strain DRC39, OD650, 24 h, E. coli filamentation inducers, primary screen (AID 1178).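 Also: growth measured as culture turbidity by optical density at 650 nm; test concentration not given here.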 To be noted: E. coli DRC39 acrAB, higher = more signal, called active from +8 up or from −8 down.
A short description of experiment [7]: growth of efflux-deficient E. coli DRC39 – strain DRC39, OD650, 48 h, E. coli filamentation inducers, primary screen (AID 1179).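 Also: screen aims at cell division blockers that make cells filament.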 To be noted: E. coli DRC39 delta-acrAB growth, higher = more signal, called active from +8 up or from −8 down.
Experiment [8] can be described thus: viability profiling in RPMI8226 myeloma cells – cell-based, resazurin fluorescence, basal, 24 h, PK04 Diversity Set, profiling panel (AID 1180).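 Also: RPMI8826 multiple myeloma cell line at 5000 cells per well; test concentration not given here.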 To be noted: higher = more signal.
Experiment [9] has as its target E3 ubiquitin-protein ligase XIAP (Homo sapiens) (UniProt P98170). Briefly: small molecules binding XIAP protein – biophysical, small-molecule microarray, fluorescence 635 nm, primary screen (AID 1181).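 Also: score merges 667 nm emission and signal to noise over triplicate slides.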 The conditions noted are these: higher = more signal.

Dihydroorotate dehydrogenase (quinone), mitochondrial (Plasmodium falciparum (isolate 3D7)), sequence (Q08210 whole entry, looked up): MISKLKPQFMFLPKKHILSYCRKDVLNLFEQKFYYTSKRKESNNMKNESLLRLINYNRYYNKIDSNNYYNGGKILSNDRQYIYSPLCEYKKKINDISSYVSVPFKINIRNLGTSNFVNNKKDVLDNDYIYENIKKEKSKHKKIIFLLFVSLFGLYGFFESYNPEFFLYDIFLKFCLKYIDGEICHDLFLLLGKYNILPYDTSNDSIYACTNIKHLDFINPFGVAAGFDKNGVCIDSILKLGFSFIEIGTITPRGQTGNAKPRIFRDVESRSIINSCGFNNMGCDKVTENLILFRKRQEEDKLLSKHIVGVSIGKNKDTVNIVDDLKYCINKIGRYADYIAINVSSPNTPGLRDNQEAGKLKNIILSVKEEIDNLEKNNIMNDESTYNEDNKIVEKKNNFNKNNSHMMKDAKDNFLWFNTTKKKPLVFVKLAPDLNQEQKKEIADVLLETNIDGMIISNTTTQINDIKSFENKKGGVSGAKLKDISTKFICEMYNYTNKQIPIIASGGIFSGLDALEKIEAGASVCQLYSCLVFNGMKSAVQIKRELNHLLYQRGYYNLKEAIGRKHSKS
E3 ubiquitin-protein ligase XIAP (Homo sapiens), sequence (P98170 whole entry, looked up): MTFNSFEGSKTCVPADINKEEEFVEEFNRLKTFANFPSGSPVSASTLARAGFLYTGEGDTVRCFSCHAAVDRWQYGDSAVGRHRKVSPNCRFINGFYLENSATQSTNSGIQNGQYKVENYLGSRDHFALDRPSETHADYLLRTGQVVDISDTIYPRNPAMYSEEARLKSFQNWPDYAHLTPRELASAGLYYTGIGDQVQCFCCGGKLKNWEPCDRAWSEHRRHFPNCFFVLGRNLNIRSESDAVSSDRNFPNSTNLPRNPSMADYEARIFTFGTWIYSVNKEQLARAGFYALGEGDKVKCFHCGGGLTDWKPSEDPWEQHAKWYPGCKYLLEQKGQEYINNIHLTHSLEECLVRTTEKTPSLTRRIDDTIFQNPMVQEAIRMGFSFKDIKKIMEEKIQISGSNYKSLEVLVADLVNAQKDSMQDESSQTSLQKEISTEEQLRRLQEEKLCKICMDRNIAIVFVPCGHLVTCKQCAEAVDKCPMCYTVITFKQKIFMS

Consider `C[N+](C)(C)CCCCNC(=O)[C@@H]1C[C@@H]2C(=O)N3CCC[C@H]3C(=O)N2[C@@H]1c1cccc(OCCO)c1`, for which the z-score in experiment [1] is 0.0931; in experiment [2] it was 0.0521 (inactive); in [3], 0.982 (inactive); in [5] it was -1.27 (inactive); in experiment [6] it was 0.497 (inactive); in experiment [7], 0.0567 (inactive). The compound also registered a z-score in experiment [8] of 0.947. Moreover, the composite z-score was -31.2 (active) in experiment [4] and -0.0619 in experiment [9].

Take `CO[C@@H]1COC(=O)[C@H](C)NC(=O)CC=C[C@@H](C)[C@H](OC)COC(=O)[C@H](C)NC(=O)CC=C[C@H]1C`: the z-score was 0.542 in experiment [1]; -0.786 (inactive) in experiment [2]; 0.102 (inactive) in experiment [3]; -0.161 (inactive) in experiment [5]; 0.884 (inactive) in [6]; 0.552 (inactive) in [7]. This compound gave a z-score in experiment [8] of -0.171. Further, the values for the composite z-score in [4] and in experiment [9] were 0.32 (inactive) and -0.142, respectively.

`NC(=O)NCC#Cc1ccc2c(c1)[C@]1(C(=O)N2)[C@H](C(=O)N2CCCCCCC2)[C@H]2C(=O)O[C@H](c3ccccc3)[C@H](c3ccccc3)N2[C@@H]1c1ccccc1OCCO`: the z-score is 0.237 in experiment [1]; -0.643 (inactive) in experiment [2]; 1.4 (inactive) in [3]; 0.827 (inactive) in [5]; 0.218 (inactive) in experiment [6]; 0.125 (inactive) in experiment [7]. In [8], the z-score came out at 1.13. Besides, the composite z-score in experiment [4] was -0.121 (inactive); in experiment [9], 0.306.

Turning to `COc1ccc([Si](C)(C)[C@H]2[C@H](CC(=O)N3Cc4ccccc4C[C@H]3CO)O[C@@]3(C(=O)N(Cc4cccc(N5CCOC5=O)c4)c4ccccc43)[C@@H]2C)cc1`, the z-score in [1] is -0.341; in [2], -2.22 (inactive); in experiment [3], -1.71 (inactive); in experiment [5] it was 0.446 (inactive); in experiment [6] it was 1.63 (inactive); in experiment [7] it was 0.856 (inactive). In experiment [8], this compound registered a z-score of -1.75. In addition, the composite z-score in experiment [4] is -0.135 (inactive); in experiment [9], 0.22.

In the case of `CCCC/C=C/[C@H]([C@@H](O)Cc1ccccc1)N(CC#Cc1ccccc1)Cc1ccccc1Br`, the z-score in experiment [1] was 1.65; in experiment [2] it was -1.44 (inactive); in experiment [3] it was 0.579 (inactive); in experiment [5], 0.994 (inactive); in [6], 2.75 (inactive); in experiment [7], 1.19 (inactive). Moreover, the z-score in [8] is 0.788. Also, the composite z-score in experiment [4] was 0.197 (inactive); in experiment [9], -0.039.

As to `CN1CCC(CCCO)=CC1C1CC1` (stereo not drawn), the z-score was 0.413 in experiment [1]; -0.821 (inactive) in experiment [2]; 1.18 (inactive) in experiment [3]; -1.57 (inactive) in [5]; 0.887 (inactive) in [6]; 0.611 (inactive) in [7]. Also, the z-score in experiment [8] amounted to 0.63. The composite z-score in experiment [4] was -1.13 (inactive); in experiment [9], 0.77.

As to `O=C1c2ccccc2[C@](Cc2ccccc2I)(C(=O)O)[C@H](c2ccc(CO)cc2)N1C1CCCCC1`, the z-score in experiment [1] was -0.221; in [2], -1.14 (inactive); in experiment [3], 1.8 (inactive); in [5], -1.05 (inactive); in experiment [6] it was 0.938 (inactive); in experiment [7], 0.832 (inactive). For the same compound, in experiment [8], the z-score was determined as 1.36. In addition, the composite z-score in experiment [4] is -0.0088 (inactive); in experiment [9] it was 0.0225.

As to `C=CCc1cccc([C@@H]2[C@@H](C)CC[C@H]3C(=O)N4[C@H](c5cccc(CC=C)c5)[C@@H](C)CC[C@H]4C(=O)N23)c1`, the z-score was 2.52 in experiment [1]; -1.2 (inactive) in experiment [2]; 0.778 (inactive) in [3]; 1.1 (inactive) in experiment [5]; 0.55 (inactive) in experiment [6]; -0.184 (inactive) in experiment [7]. The compound further gave a z-score in experiment [8] of -1.11. The composite z-score in experiment [4] is -1.76 (inactive); in experiment [9], -0.187.

For the compound `COCCOC(=O)N1C(=O)[C@@]2(c3cc(C#CCNC(N)=O)ccc31)[C@H](c1ccc(OCCO)cc1)N1[C@H](c3ccccc3)[C@H](c3ccccc3)OC(=O)[C@H]1[C@@H]2C(=O)Nc1nc2ccccc2s1`, the z-score was -0.265 in [1]; 0.846 (inactive) in experiment [2]; 1.48 (inactive) in experiment [3]; 2.46 (inactive) in [5]; 0.24 (inactive) in [6]; 0.782 (inactive) in experiment [7]. The same compound returned a z-score in experiment [8] of 1.3. Besides, the composite z-score in [4] is 0.665 (inactive); in experiment [9], 0.0472.

As for `COCCOC(=O)N1C(=O)[C@@]2(c3cc(C#CCC(C(=O)OC)C(=O)OC)ccc31)[C@H](C(=O)N1CCN(c3ncccn3)CC1)[C@H]1C(=O)O[C@H](c3ccccc3)[C@H](c3ccccc3)N1[C@@H]2c1ccc(O)cc1`, the z-score in [1] was 0.203; in experiment [2], -0.746 (inactive); in experiment [3] it was 0.805 (inactive); in experiment [5] it was 0.164 (inactive); in experiment [6], 0.535 (inactive); in [7] it was 1.31 (inactive). The same compound yielded a z-score in experiment [8] of 0.821. Besides, the composite z-score in experiment [4] was -1.06 (inactive); in experiment [9] it was -0.0749.

Consider `COc1cccc([C@H]2N[C@H](C(=O)O)CC[C@@H]2C)c1`, for which the z-score is -0.104 in experiment [1]; -1.03 (inactive) in [2]; 0.975 (inactive) in [3]; -0.393 (inactive) in [5]; -0.914 (inactive) in [6]; -0.83 (inactive) in [7]. The z-score in experiment [8] amounted to 0.761. The composite z-score in experiment [4] is -2.33 (inactive); in [9] it was 0.169.

For the compound `CCOC(=O)C[C@H]1[C@H](OC(=O)c2ccccc2-c2ccccc2)[C@@H](NC(=O)C2CCCCC2)c2cc(OCCCO)ccc2N1C(=O)c1ccccc1`, the z-score in [1] is -0.206; in [2] it was -0.686 (inactive); in [3], 0.609 (inactive); in experiment [5], 1.33 (inactive); in experiment [6], 2.32 (inactive); in experiment [7], 1.37 (inactive). For the same compound, the z-score in experiment [8] worked out at 0.737. The composite z-score in experiment [4] is 0.684 (inactive); in experiment [9], -0.0351.
